# Measured values from the supplement of paper PMC12067093, “Discovery and optimisation of a covalent ligand for TRIM25 and its application to targeted protein ubiquitination” (Chemical Science, 2025).
# About 21,000 targets were measured; listed, in parts, are those with the largest changes and a random draw of the rest.
# Compound: Cc1cc(ccc1-c1ccccc1)C(=O)N1CCCN(CC1)C(=O)CCl [compound 10]
# Test: probe-labelled cysteine peptide fold change vs DMSO (competition) (log2 fold change); higher = less target engagement (more negative = stronger competition)
# Conditions: THP-1, incubation time: 4 h
# 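Also: competitive profiling in live THP-1 cells: cysteine peptides tagged with an iodoacetamide desthiobiotin (IA-DTB) probe, intensity after compound treatment relative to DMSO-treated cells.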
Target,probe-labelled cysteine peptide fold change (10 µM),probe-labelled cysteine peptide fold change (50 µM)
RAB29_O14966_127_CDLSPWAVSR (UniProt O14966),-0.0495,0.0455
RANBP2_P49792_1749_CIACQCPSK (UniProt P49792),0.0505,0.0953
PSMD11_O00231_202_TTANAIYCPPK (UniProt O00231),0.077,0.248
RBBP5_Q15291_100_LVSASTDNIVSQWDVLSGDCDQR (UniProt Q15291),0.121,0.0651
RANGAP1_P46060_169_ILAAALTECHRK (UniProt P46060),-0.159,-0.379
RLF_Q13129_1494_VCQTADTQGHEHQTTR (UniProt Q13129),0.131,-0.309
RANBP2_P49792_707_AEDIENDALSPEEQEECK (UniProt P49792),0.0365,0.0945
RBM25_P49756_132_LQAFGFCEYKEPESTLR (UniProt P49756),-0.148,-0.0661
RBM34_P42696_196_TVFVGNLPVTCNK (UniProt P42696),0.0157,-0.186
PRKCD_Q05655_261+264_CEDCGMNVHHK (UniProt Q05655),-0.702,-1.69
RBM28_Q9NW13_97_NENSECPK (UniProt Q9NW13),-0.0194,0.16
QSOX1_O00391_110_AWRPALYLAALDCAEETNSAVCR (UniProt O00391),-0.147,-0.174
PSME4_Q14997_637_CCPEESLK (UniProt Q14997),-0.0784,-0.446
PRMT3_O60678_67_LFTSAEETFSHCK (UniProt O60678),0.049,0.0747
PYCR1_P32322_262_SLLINAVEASCIR (UniProt P32322),0.0279,0.0718
RLF_Q13129_400_TIACLLPEDLEVRR (UniProt Q13129),-0.0742,-0.58
PRKD2_Q9BZL6_169_CDGCGLNYHK (UniProt Q9BZL6),-0.0725,0.00149
PRPF8_Q6P2Q9_2116_KFICISDLR (UniProt Q6P2Q9),0.0139,0.129
RCCD1_A6NED2_139_LPLLPCAR (UniProt A6NED2),-1.01,-1.9
PRPF4_O43172_441_RCVYTIPAHQNLVTGVK (UniProt O43172),-0.0522,-0.2
PSME4_Q14997_718_QGYTLSCNLLHHLLR (UniProt Q14997),0.366,0.173
PRKCB_P05771_132+135_CDTCMMNVHKR (UniProt P05771),-0.193,-0.881
